# According to PubChem BioAssay:
# Assay: compounds binding Alexa647 anti-His antibody – biochemical, small-molecule microarray, 635 nm fluorescence, artefact control for SMM control protein annotation, primary screen (AID 1128);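 also: score merges feature fluorescence with signal-to-noise for each printed compound spot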
# Conditions: higher = more signal
row,SMILES,composite z-score
1,CC#CC(=O)Oc1ccccc1C=CC(=O)OCC,0.259
2,CC(C)CNC(=O)[C@@]1(Cc2ccccc2I)c2ccccc2C(=O)N(C2CCCCC2)[C@H]1c1ccc(CO)cc1,1.57
3,O=C(c1ccccc1)N1C(=O)[C@]2(COC(c3ccc(OCCCO)cc3)=N2)Cc2ccccc21,3.28
4,CC(C)(C)OC(=O)CC[C@]1(C(=O)N2CCOCC2)N=C(c2ccc(OCCCO)cc2)O[C@H]1c1ccccc1N=[N+]=[N-],2.82
5,COCCOC(=O)N1C(=O)[C@@]2(c3cc(C#CCC(C(=O)OC)C(=O)OC)ccc31)[C@H](c1ccccc1OCCO)N1[C@H](c3ccccc3)[C@H](c3ccccc3)OC(=O)[C@H]1[C@@H]2C(=O)NC[C@H](O)c1ccccc1,1.33
6,COCCCNC(=O)[C@]1(CCC(=O)OC(C)(C)C)N=C(c2ccc(OCCCO)cc2)O[C@@H]1c1ccccc1CN=[N+]=[N-],1.3
7,CCOC(=O)C1=C[C@@H](C(C)(C)C)N(S(=O)(=O)c2ccc(C)cc2)[C@H]1c1ccc(F)cc1,0.416
8,COc1cc(NN2C(C(O)c3ccco3)C=CC3C(=O)N(c4ccccc4)C(=O)C32)cc(OC)c1OC (stereo not given),0.284
9,CCC(CC)C(O)C1C=CC2C(=O)NC(=O)C2N1Nc1ccc(Cl)cc1Cl (stereo not given),1.66
10,CCCC[C@H]1OB(O)C[C@H]2C1=C(COC)Cn1c(=O)n(-c3ccccc3)c(=O)n12,-0.152
11,C=C(COC)/C(=C/C[C@@H](OC(C)=O)c1ccc(OCCO)cc1)c1cnc2ccccc2c1,0.616
12,CN(C)C(=O)[C@@]1(CCS(=O)(=O)c2ccccc2)COC(c2ccc(OCCCO)cc2)=N1,1.45
13,CCCCCCc1nc(-c2ccc(OC)nc2)cc2c1[Si](C(C)C)(C(C)C)O[C@H]2c1ccccc1,-0.133
14,O=C(CS)NCCCCCCNC(=O)[C@@H]1C[C@@H]2C(=O)N[C@@H](Cc3ccccc3)C(=O)N2[C@@H]1c1cccc(OCCO)c1,3.09
15,COC(=O)[C@@]1(Cc2ccc(OC)cc2)[C@H]2c3cc(C(=O)N(C)C)n(Cc4ccc(S(C)(=O)=O)cc4)c3C[C@H]2CN1C(=O)c1ccccc1,1.84
16,O=C1C[C@@](C(=O)NC2CC2)(c2ccc([N+](=O)[O-])cc2)[C@@H](c2ccc(CO)cc2I)N1C1CCCCC1,0.342
17,CN1C=C(C(=O)OCCS(C)(=O)=O)C(C(=O)OCCS(C)(=O)=O)=CC(c2ccc(CO)cc2)=CC1C1CC1 (stereo not given),-0.281
18,O=C1NC(=O)C2C1C=CC(C(O)c1cc(C(F)(F)F)cc(C(F)(F)F)c1)N2Nc1ccccn1 (stereo not given),0.191

row,SMILES,composite z-score
1,CN(C)CCCCCCNC(=O)[C@@H]1C[C@@H]2C(=O)N[C@@H](Cc3ccccc3)C(=O)N2[C@@H]1c1ccc(O)cc1,2.45
2,Cc1nc2cc(Br)ccc2c(=O)o1,0.302
3,O=C(NC1CC1)[C@@H]1c2ccccc2C(=O)N(Cc2ccccc2Cl)[C@H]1c1ccc(CO)cc1,3.06
4,O[C@@H](Cc1ccccc1)[C@H]1C2C=CCCC=C2CN1Cc1cccc(Cl)c1 (stereo not given in full),1.21
5,COCCOC(=O)N1C(=O)[C@@]2(c3cc(C#CCNC(N)=O)ccc31)[C@H](C(=O)N1CCN(c3ncccn3)CC1)[C@H]1C(=O)O[C@H](c3ccccc3)[C@H](c3ccccc3)N1[C@@H]2c1ccc(OCCO)cc1,0.549
6,COCCOC(=O)N1C(=O)[C@@]2(c3cc(C#CCNC(N)=O)ccc31)[C@H](C(=O)Nc1nc3ccccc3s1)[C@H]1C(=O)O[C@H](c3ccccc3)[C@H](c3ccccc3)N1[C@@H]2c1ccc(OCCO)cc1,-0.187
7,CC(C)C(O)C1C=CC2C(=O)N(c3ccccc3)C(=O)C2N1Nc1ccc([N+](=O)[O-])cc1 (stereo not given),0.663
8,CCOC(=O)C[C@H]1[C@H](OC(=O)c2ccccc2-c2ccccc2)[C@@H](NC(=O)CC(C)C)c2cc(OCCCO)ccc2N1C(=O)Cc1ccc(OC)cc1,-0.272
9,C=C(CCCC)/C(=C/C[C@H](OC(C)=O)c1ccccc1OCCO)c1cc(C(=O)OC)ccc1OC,-0.33
10,C=CCC(OC(C)=O)[C@@H]1[C@@H](N(Cc2ccc(-c3ccccc3)cc2)C(=O)Cc2ccc(OC)cc2)c2cc(OCCCO)ccc2N1C(=O)Cc1ccc2ccccc2c1 (stereo not given in full),-0.142
11,COc1ccc(CCNC(=O)[C@@]2(Sc3ccc(C)cc3)CC(=O)N(C3Cc4ccccc4C3)[C@@H]2c2ccc(CO)cc2I)cc1,1.13
12,COC(=O)[C@@]1(Cc2ccccc2)N=C(c2ccc(OCCCO)cc2)O[C@H]1c1ccccc1,2.44
13,COCCOC(=O)N1C(=O)[C@@]2(c3cc(C#CCC(C(=O)OC)C(=O)OC)ccc31)[C@H](c1ccccc1OCCO)N1[C@H](c3ccccc3)[C@H](c3ccccc3)OC(=O)[C@H]1[C@@H]2C(=O)N1CCN(c2ncccn2)CC1,0.762
14,C=C(CCCC)/C(=C/C[C@@H](OC(=O)c1ccncc1)c1ccc(OCCO)cc1)c1cc(C(=O)OC)ccc1OC,0.551
15,CCCCN1CC=CC23O[C@@H]4C=CCCOC(=O)C4[C@H]2C(=O)N(CCCCCCO)[C@@H]3C1=O (stereo not given in full),0.435
16,CN(C)CCCC[C@@H]1NC(=O)[C@H]2C[C@@H](C(=O)NCCCCCCN)[C@@H](c3ccc(O)cc3)N2C1=O,2.07
17,COc1ccc(-c2cc3c(c(-c4ccc(Oc5ccccc5)cc4)n2)[Si](C(C)C)(C(C)C)OC3)cn1,0.0674
